Screening data as filed in PubChem BioAssay.
Most compounds without a hit are left out; they make up all but 0.86% or so of the library.
CDC25B-CDK2 inh: human CDC25B-CDK2/CyclinA binding inhibition | HTRF CDC25B-CDK2/CyclinA binding, anti-His/anti-Flag; active compounds read high | z-score (no concentration beside the values) | hit rate 0.72% among 94,000; in the data active = z-score above about 3.2
TAR Tat displ: HIV-1 TAR-Tat binding disruption; HIV-1 TAR RNA, Tat peptide displacement FRET; active compounds read high; z-score (concentration not given with the values); hit rate 0.6% among 100,000; AID 1259389; active = z-score of 3 or more in at least 2 runs
* marks the source's active call; other numbers are inactive results; . = no result given.

SMILES	CDC25B-CDK2 inh	TAR Tat displ
COC(=O)c1cc(S(=O)(=O)NCCc2ccc(SC)cc2)cn1C	.	0.48
CC(Oc1ccccc1Cl)C(=O)Oc1ccc(-n2cnnn2)cc1 (stereo not given)	-1.1	-1.6
CCOC(=O)c1ncn(-c2ccccc2)n1	-1.9	0.55
CC1CCC(NC(=O)C2(C)Cn3c(cc4occc43)C(=O)N2CCN(C)C)CC1 (stereo not given)	.	2.5
Cc1nnc(SCCn2c(N3CCC(C(N)=O)CC3)nc3c2c(=O)[nH]c(=O)n3C)s1	-2.9	.
COc1ccc(Cc2nnc3sc(/C=C/c4ccco4)nn23)cc1	2.1	8.3*
CCOc1cc(C2CC(=O)Nc3nc(SC)[nH]c(=O)c32)ccc1O (stereo not given)	-2.5	1.8
CCc1nc(SCc2cc(=O)c3ccccc3[nH]2)n[nH]1	.	-0.39
Cc1cccc(N(C)c2c(-c3ccccc3)c(=O)c2=O)c1	.	2.1
COc1ccc(S(=O)(=O)NCCc2csc3nc(-c4cccs4)nn23)cc1	.	0.26
CC(C)=CCC/C(C)=C/CC/C(C)=C/CC/C(C)=C/CC/C(C)=C/CC/C(C)=C/CC/C(C)=C/CC/C(C)=C/CC/C(C)=C/CO	.	32*
CC1CCC(NC(=O)C2(C)Cn3c(cc4occc43)C(=O)N2C2CCC(C)CC2)CC1 (stereo not given)	.	5.4*
C=CCN1C(=S)Nc2cccc[n+]2[B-]1(CCCC)CCCC	3.9*	.
O=C1c2cccc3c(N4CCOCC4)ccc(c23)C(=O)N1c1cccc(O)c1	-0.44	-7.6
Cc1[nH]nc(NC2CCCCC2)c1[N+](=O)[O-]	-0.66	-0.42
CCC(C)Nc1ncnc2sc(C(=O)O)c(C)c12 (stereo not given)	.	3.3
CCOC(=O)c1c(NC(=O)Cn2c(-n3nc(C)cc3C)nc(C)c(CC)c2=O)sc2c1CCCC2	.	0.52
CCCc1cc(=O)n2nc(N3CCC(C(=O)Nc4cc(F)ccc4F)CC3)sc2n1	-1	0.32
c1ccc(-c2nc3c4ccccc4nc(NCCCN4CCCCC4)n3n2)cc1	-1.5	-2
COCCNC(=O)CCc1nc2sc3c(c2c(=O)[nH]1)CCCCC3	.	0.44
Cc1ccc(S(=O)(=O)c2c(N)n(CCO)c3nc4ccccc4nc23)cc1	18*	.
CC1CCCC(NC(=O)C2(C)Cn3c(cc4occc43)C(=O)N2CC2CCCO2)C1C (stereo not given)	.	6.8*
CSc1ccc(C2CC(=O)N3CN(Cc4ccccc4)CSC3=C2C#N)cc1 (stereo not given)	1.5	-2.2
COc1cccc(C2C(C#N)=C(N)Oc3cc(C)oc(=O)c32)c1 (stereo not given)	3	.
Cc1onc(-c2c(Cl)cccc2Cl)c1NC(=O)NNc1ccccn1	9.5*	.
SMILES	CDC25B-CDK2 inh	TAR Tat displ
CCOc1ccc(-c2cccc(NS(=O)(=O)c3cccc(Cl)c3)c2)nn1	.	0.64
CC(=O)N1CCOc2ccc(S(=O)(=O)N3CCC(C(=O)NC4CCCC4)CC3)cc21	.	17*
COC(=O)c1ccc(Nc2cc(N3CCOCC3)c3noc4c3c2C(=O)c2ccccc2-4)cc1	7.6*	3.4
COc1ccc(NC(=O)c2c(N3CCCC3=O)c3cc(OC)ccc3n2C)cc1	.	-0.29
COC(=O)c1ccc([C@@H]2Nc3ccc(C(=O)O)cc3[C@@H]3C=CC[C@@H]32)cc1	0.2	7.4*
CCN(CC)C(=O)c1cc2cc3cc(C)ccc3nc2s1	.	-0.6
O=c1cccc2ccc(O)c(O)c2c1O	.	25*
Nc1ccc(O)c2c1C(=O)c1c(N)ccc(O)c1C2=O	-2.6	.
CC1CCCC(NC(=O)C2(C)Cn3c(cc4occc43)C(=O)N2Cc2ccco2)C1C (stereo not given)	.	4.2
Cc1ccc(Nc2c3c(nc4nncn24)CCC3)cc1F	-1.4	0.99
COC(=O)C1=C(OC(=O)CN2C(=O)CCC2=O)c2ccccc2S(=O)(=O)N1C	-2.2	0.59
O=C(O)c1ccc2nc(-c3ccccc3)c(-c3ccccc3)nc2c1	1.3	1.4
CCSc1nc2ccc(NC(=O)c3sc4nc(-c5ccncc5)ccc4c3N)cc2s1	-0.72	1.6
COc1cc(OC)cc(-n2c(=O)c3sccc3n(CC(=O)NCC3CCCO3)c2=O)c1 (stereo not given)	0.49	.
CO/N=C(/C(=O)N[C@@H]1C(=O)N2C(C(=O)O)=C(COC(C)=O)CS[C@H]12)c1csc(N)n1	.	1.4
COCCNC(=S)Nc1ccc2nc3c4ccccc4c4ccccc4c3nc2c1	11*	.
O=[N+]([O-])c1ccc(-c2n[nH]c(=S)o2)o1	-0.95	.
O=C(CSCCS(=O)(=O)c1ccc(Cl)cc1)NCc1ccccc1	-1.6	.
N#CC1=C2SCN(c3ccc(F)cc3)CN2C(=O)CC1c1cccc(F)c1 (stereo not given)	6.4*	-3.9
